# Only some compounds are listed: those with a hit (about 4.6% of all), similar ones and a draw of the others.
# D1 agonist = agonists of human D1 dopamine receptor; P21728; HEK293 T-REx D1 cells, calcium flux, agonist mode; activation, % at 2 µM; 360,000 tested, 1% active; AID 504660; in the data active = activation above about 30%; note: 0% is about no effect
#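 Agonism was scored from calcium flux recorded over 180 s (1 read/s) after pintool compound addition, following a 10-cycle baseline. Cells were inducible force-coupled HEK293 TREx D1, plated overnight at 30 C and loaded with no-wash calcium dye.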
# TRHR agonist-1 = agonists of human TRH receptor | activation, % at 2 µM | TRHR cells, calcium flux fluo-8, FDSS agonist mode | 360,000 tested, 0.18% active | P34981; in the data active = activation above about 30%; note: 0% is about no effect
# Target sequence (P34981 whole entry, looked up): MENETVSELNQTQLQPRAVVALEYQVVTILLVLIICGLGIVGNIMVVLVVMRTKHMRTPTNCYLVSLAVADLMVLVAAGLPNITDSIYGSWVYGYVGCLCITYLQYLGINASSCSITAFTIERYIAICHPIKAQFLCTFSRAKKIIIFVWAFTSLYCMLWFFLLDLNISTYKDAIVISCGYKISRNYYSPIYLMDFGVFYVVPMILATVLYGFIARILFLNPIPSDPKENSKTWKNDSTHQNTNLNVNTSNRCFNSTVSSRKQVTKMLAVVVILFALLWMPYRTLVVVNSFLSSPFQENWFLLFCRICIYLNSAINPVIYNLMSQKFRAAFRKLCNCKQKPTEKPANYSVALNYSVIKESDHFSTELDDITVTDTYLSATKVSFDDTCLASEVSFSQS
#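 TRHR-expressing cells, plated overnight in medium with 10% serum, were loaded with fluo-8 calcium dye at room temperature. After a 10 s baseline, library compound was pin-added and calcium release was recorded kinetically (ex 480/em 530) as agonist response.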
# D1 antag = blocks dopamine activation of the human D1 receptor. P21728. AID 504652. 360,000 tested, 3.2% active. HEK293 TREx D1 cells, calcium flux, dopamine EC80; stronger effect = lower value. activity change, negative = inhibition, % at 10 µM; in the data active = activity change below about -30%; note: % is set by controls: 0 for no effect and ±100 for the full control effect
#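 Compound effects on dopamine-evoked calcium signalling were measured in tetracycline-induced HEK293 Trex D1 cells. Dopamine at EC80 followed a 180 s compound pre-read, and fluorescence was tracked kinetically for 180 s more.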
# TRHR enhancer-1 = TRH receptor (human) allosteric enhancement; 360,000 tested, 0.66% active; P34981; TRHR cells, fluo-8 calcium fluorescence, EC20 TRH enhancement; enhancement, % at 2 µM; in the data active = enhancement above about 30%; note: 0% is about no effect
#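 TRHR-expressing cells loaded with fluo-8 calcium dye were read kinetically (ex 480/em 530) during compound addition, then stimulated with an EC20 of TRH (10 nM final). Enhancement of the Gq-mediated intracellular calcium response was scored.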
# D1 potentiator = potentiators of human D1 dopamine receptor; HEK293 TREx D1 cells, calcium flux, dopamine EC20 potentiation; 360,000 tested, 0.036% active; potentiation, % at 10 µM; in the data active = potentiation above about 30%; note: 0% is about no effect
# TRHR enhancer-2 = confirmation of human TRH receptor allosteric enhancers | shares compounds with TRHR enhancer-1 | 970 tested, under 10 active | activity change, negative = inhibition, % at 46.1 µM | TRH receptor cell assay, enhancer confirmation qHTS;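 note: compound effect scored on response to added TRH at EC20 of 10 nM; 0% is about no effect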
# TRHR agonist-2 = confirmation of human TRH receptor agonists; shares compounds with TRHR enhancer-1; TRHR-expressing cells, agonist activation read-out; Potency, µM (doses to about 46.1 µM), without a hit: at the highest dose activation, hits mostly activators; 970 tested, 8% active; note: potency is the fitted concentration of half-maximal effect; 0% is about no effect; nearly all actives have a fitted effect of over 75% in size
# * = called active by the depositor; ? = inconclusive; nt = no result given. Unless noted, calls come from the whole dose curve; as a rule, active = well fitted curve in the direction sought with a large enough effect; inconclusive = small, poorly fitted or top-dose-only effect, or another doubt; inactive = no such curve, though single readings can be large; an effect the other way counts as inactive or inconclusive.
SMILES,D1 agonist,TRHR agonist-1,D1 antag,TRHR enhancer-1,D1 potentiator,TRHR enhancer-2,TRHR agonist-2
Cc1ccc2cc3c(NC(=O)C4CCCO4)nn(CC(C)C)c3nc2c1 (stereo unspecified),3,0,nt,47*,-1,?,1%
CN(CC(=O)NCc1ccc2c(c1)OCO2)S(=O)(=O)c1ccc(F)cc1,1,0,0,43*,2,8,-1%
Cn1nccc1C(=O)Nc1sc2c(c1C(N)=O)CCCC2,2,32*,2,2,-2,-1,3%
COc1ccc(S(=O)(=O)N2CCN(CCOc3ccc(Br)cc3)CC2)cc1OC,4,1,-9,15,-3,nt,nt
CC1CCCCN1CCNC(=O)CN1C(=O)COc2ccccc21 (stereo unspecified),2,0,2,51*,-1,5,1%
Cc1ccc(NC(=O)C2CC(=O)n3c(nc4ccccc43)N2)cc1Cl (stereo unspecified),3,1,26,45*,-8,-2,2%
O=C(NCCOc1ccccc1)C1CCC(=O)N(C2CCCCCC2)C1 (stereo unspecified),11,0,-3,58*,-2,4,-1%
O=S(=O)(NCc1ccccc1F)NCc1ccccc1F,-1,-1,-25,58*,-7,-6,0%
Nc1c(C(=O)O)nnn1Cc1ccccc1,0,1,5,-2,0,nt,nt
COc1ccc(NC(=O)Cn2nnc(-c3ccccc3NS(=O)(=O)c3ccc(OC)cc3)n2)cc1,0,0,8,41*,-2,5,0%
Cc1c(-c2ccccc2)n(-c2ccccc2O)c2nc3c(c(=O)n(C)c(=O)n3C)n12,0,-2,0,-9,-1,nt,nt
COc1cc(CNC(C)C23CC4CC(CC(C4)C2)C3)ccc1OCC(=O)NC(C)(C)C (stereo unspecified),37*,43*,2,-16,0,-2,?
CCOC(=O)CSc1ccc2nnc(-c3ccncc3)n2n1,0,-1,-16,52*,-5,4,3%
Cc1ccc(S(=O)(=O)c2c(N)n(CCN3CCOCC3)c3nc4ccccc4nc23)cc1C,-1,0,8,5,4,nt,nt
COC(=O)c1ccc(C(=O)NN)cc1,1,0,-6,14,-3,nt,nt
COc1cc([N+](=O)[O-])c2nccnc2c1,2,0,3,44*,-5,13,1%
O=c1c2cccnc2[nH]c(=S)n1CCCN1CCN(c2ccccc2F)CC1,2,0,-14,14,-6,nt,nt
CN(C)c1ccc(/C=C/c2nc3ccccc3c(=O)[nH]2)cc1,39*,59*,-12,-2,-2,?,21µM*
CCOc1ccc(N(C)S(=O)(=O)c2ccc3[nH]cc(C(=O)NCC(OC)OC)c(=O)c3c2)cc1,3,0,0,3,-6,nt,nt
CCOC(=O)c1cnc(-n2nc(C)cc2C)nc1Nc1ccc(OC)cc1,2,0,-19,42*,-2,-3,?
CCN1CCN(Cc2c(O)ccc3c2O/C(=C\c2ccc(C)cc2)C3=O)CC1,19,26,-1,-6,-7,7,?
O=C(CCCn1c(=O)c2cccn2c2ccccc21)NCc1ccccc1Br,3,0,-2,-4,-4,nt,nt
COc1ccc(-c2nc3ccccc3o2)cc1NC(=O)COc1ccc(C(C)(C)C)cc1,1,2,13,4,1,nt,nt
O=C(CCCn1c(=O)[nH]c2cc(Cl)ccc2c1=O)NCCCN1CCCC1,2,0,-15,-1,-3,nt,nt
Cc1ccc(-c2c3c(=O)n(C)c(=O)n(C)c3c3cnc4ccccc4n23)cc1,1,0,4,59*,7,-1,2%
SMILES,D1 agonist,TRHR agonist-1,D1 antag,TRHR enhancer-1,D1 potentiator,TRHR enhancer-2,TRHR agonist-2
Cc1ccc2cc(NC(=O)Cc3ccccc3)ccc2n1,1,0,-7,3,2,nt,nt
Oc1ccc(C[C@H]2CNCCN2CCC23CC4CC(CC(C4)C2)C3)cc1,24,0,1,6,1,nt,nt
CCn1c(C)c(C)c2cc(C(=O)NC3CCCCCC3)ccc21,1,0,-2,45*,0,?,2%
Cn1cc(S(=O)(=O)c2cccc(Cl)c2)c(=O)c2cc(F)c(N3CCN(c4ccccc4)CC3)cc21,4,-1,9,59*,0,1,0%
CCOc1ccccc1OCC(=O)Nc1ccc(OC)c(S(=O)(=O)N2CCCCC2)c1,-1,0,-11,1,0,nt,nt
CN(C(=O)c1cccc(NC(=O)c2ccco2)c1)c1ccccc1,2,34*,8,1,-8,0,-1%
COc1cc(NC(=O)c2ccc(-c3nc(CSc4ccccc4)c(C)o3)cc2)cc(OC)c1,11,-1,14,6,-2,nt,nt
Cc1cc(C)n(C2CC(=O)N(c3cc(Cl)cc(Cl)c3)C2=O)n1 (stereo unspecified),0,0,-2,4,-3,nt,nt
O=C(Nc1ccccc1C(=O)O)c1cc(S(=O)(=O)N2CCOCC2)c(Br)s1,7,-1,10,45*,6,4,-1%
CCc1ccc(CN(C)Cc2nc(-c3cccc(Cl)c3)no2)nc1,1,0,4,48*,3,-11,9%
COc1cc(OC)cc(-n2c(=O)c3ccccc3n(Cc3ccccc3C#N)c2=O)c1,2,0,3,-1,0,nt,nt
Cc1ccccc1NC(=O)c1ccc(S(=O)(=O)N(C)C)cc1,2,-1,-10,45*,-1,-4,-1%
CCCCN1C(=O)/C(=C/C=C2/CC(C)(C)CN2C)SC1=S,128*,39*,12,-1,-4,3,9.2µM*
CCOc1ccc(-c2c(C(=O)N/N=C/c3ccco3)nnn2-c2nonc2N)cc1,29,-1,25,6,-5,nt,nt
CC(CNC(=O)CCc1cn(Cc2ccccc2Cl)c2ccccc12)c1ccccc1 (stereo unspecified),3,1,0,3,1,nt,nt
Cc1cccc(NC(c2cccc(Cl)c2)c2ccc3cccnc3c2O)n1 (stereo unspecified),3,1,1,7,-2,nt,nt
CCc1ccccc1NC(=O)c1sc2nc3n(c(=O)c2c1C)CCC3,1,0,11,5,-2,nt,nt
O=C(Nc1ccccc1)C(=O)Nc1ccc2c(c1)N(C(=O)C1CC1)CCC2,6,1,2,-7,-4,nt,nt
O=C(c1ccc(COc2ccccc2Cl)o1)N1CCN(Cc2ccc3c(c2)OCO3)CC1,2,0,9,8,-2,nt,nt

# Compound activity: PubChem BioAssay, National Center for Advancing Translational Sciences (NCATS)
